# Measurements taken from PubChem BioAssay (Tox21).
# Inconclusive results are not listed. Activity calls are given as the source filed them. The call rests on the fitted dose curve.
# Assay: qHTS assay to identify small molecule agonists or antagonists of the thyroid stimulating hormone receptor (TSHR) signaling pathway - wild type cell line counter screen (AID 1259384)
# Details: HEK293 wild type, cAMP HTRF counter-screen; series mostly up to 92.4 µM
# Source text: U.S. Tox21 Program National Center for Advancing Translational Sciences [NCATS] NIH Chemical Genomics Center [NCGC] U.S. Environmental Protection Agency [EPA] National Institutes of Environmental Health Sciences [NIEHS] National Toxicology Program [NTP] U.S. Food and Drug Administration [FDA] Tox21 Assay Overview: TSHR is the receptor for thyrotropin (thyroid stimulating hormone or TSH), a member of the glycoprotein hormone family. TSH is released by the anterior pituitary gland and is the main regulator of thyroid gland growth and development. Upon binding circulating thyrotropin, a G-protein signal cascade activates adenylyl cyclase and […] cAMP concentration is increased. cAMP is a key second messenger involved extensively in cellular signal transduction pathways associated with the majority of G-protein coupled receptors (GPCRs). The activation of these GPCRs by neurotransmitters, lipids, nucleotides, peptides and hormones results in the activation or the inhibition of plasma membrane-bound adenylate cyclase through heterotrimeric G-proteins. A cell-based TSHR-Hek293 assay can be used to identify TSHR agonists. To eliminate the false positive compounds identified from screening a cell-based TSHR-Hek293 cell line, cAMP assay in a wild type Hek293 cells was used as a counter screening.
# Tox21 Assay Protocol Summary: Hek293 cells (wild type) were dispensed at 800 cells/4 uL/well in 1536-well white plates using a Multidrop dispenser. After the assay plates were incubated at a 37 C/5% CO2 incubator for 18 hrs, 23 nL of compounds dissolved in DMSO, positive controls or DMSO only was transferred to the assay plate by a pin tool, followed by 1 ul medium containing Ro20-1724. After 30 min of incubation at room temperature, 2.5 ul/well of cAMP-d2 and 2.5 ul/well of anti-cAMP-cryptate were added respectively into the assay plates using a Flying Reagent Dispenser. The plates were incubated at room temperature for 1 hr. The fluorescence intensity in the plates was measured using an Envision plate reader. Each test compound was measured at 15 concentrations and in triplicates.
row,SMILES,outcome
1,c1ccc2c(c1)Oc1ccccc1O2,inactive
2,C#CCN(C)[C@H](C)Cc1ccccc1,inactive
3,CN(N=O)c1ccccc1,inactive
4,COCCl,inactive
5,COC(=O)NS(=O)(=O)c1ccc(N)cc1,inactive
6,O=c1[nH]c2ccccc2c(=O)o1,inactive
7,O=C(NC(=O)c1c(F)cccc1F)Nc1cc(Cl)c(OC(F)(F)C(F)C(F)(F)F)cc1Cl (stereo not given),inactive
8,CC(C)C#N,inactive
9,CCNc1nc(NC(C)C)nc(SC)n1,inactive
10,C=CC(N)=O,inactive
11,CN(C)[C@@H]1C(=O)C(C(N)=O)=C(O)[C@@]2(O)C(=O)C3=C(O)c4c(O)cccc4[C@@](C)(O)[C@H]3C[C@@H]12,inactive
12,CN1C(=O)CN=C(c2ccccc2)c2cc(Cl)ccc21,inactive
13,Cc1cccc([N+](=O)[O-])c1,inactive
14,C1CC2OC2CC1C1CO1 (stereo not given),inactive
15,CCCN(CCC)c1c([N+](=O)[O-])cc(C(F)(F)F)cc1[N+](=O)[O-],inactive
16,CCC12COCN1COC2,inactive
17,CC(C#N)CCC#N (stereo not given),inactive
18,Clc1ccccc1Cl,inactive
19,NCCc1ccc(O)cc1,inactive
20,CN=C=S,inactive

row,SMILES,outcome
1,CCN(CC)CCO,inactive
2,CC(C)OC(=O)Nc1cccc(Cl)c1,inactive
3,CC(=O)C=C(C)C,inactive
4,CCOP(=S)(OCC)Oc1cnc2ccccc2n1,inactive
5,Cc1cc(Cl)ccc1O,inactive
6,OC(O)C(Cl)(Cl)Cl,inactive
7,OCCN(CCO)CCO,inactive
8,O=c1ccc(=O)[nH][nH]1,inactive
9,c1ccc(OP(Oc2ccccc2)Oc2ccccc2)cc1,inactive
10,CCCCN(CC)C(=O)SCCC,inactive
11,Cc1[nH]c(=O)n(C(C)(C)C)c(=O)c1Cl,inactive
12,CCCN(CCC)N=O,inactive
13,CC(C)=C[C@@H]1[C@@H](C(=O)OCc2coc(Cc3ccccc3)c2)C1(C)C,inactive
14,[N-]=[N+]=[N-],inactive
15,O=c1[nH]c(=O)[nH]c(=O)[nH]1,inactive
16,CCNc1nc(NC(C)(C)C)nc(SC)n1,inactive
17,O=c1n(Cl)c(=O)n(Cl)c(=O)n1Cl,inactive
18,O=[N+]([O-])c1ccccc1,inactive
19,Cc1ccc(N)cc1Cl,inactive
20,Nc1ccccc1C(=O)O,inactive
